Reference: PubChem BioAssay (NCATS)
Inconclusive results are not listed. The source made the active and inactive calls. Unless noted, calls follow the shape of the dose curve; as a rule, active = well fitted curve in the direction sought with a large enough effect; inconclusive = small, poorly fitted or top-dose-only effect, or another doubt; inactive = no such curve, though single readings can be large; an effect the other way counts as inactive or inconclusive.

What was measured:
[1] = qHTS for Inhibitors of the Functional Ribonucleoprotein Complex (vRNP) of Lassa (LASV) Arenavirus: LASV Primary Screen - GLuc reporter signal (AID 1347082; calls by dose curve; tested in HEK293 reporter line; also: series mostly up to about 57 µM; nearly all actives have a fitted effect of over 60% in size)
[2] = qHTS for Inhibitors of the Functional Ribonucleoprotein Complex (vRNP) of Lassa (LASV) Arenavirus: Viability assay - alamar blue signal for LASV Primary Screen (AID 1347083; calls by dose curve; tested in HEK293 reporter line; also: series mostly up to about 57 µM; nearly all actives have a fitted effect of over 80% in size)
[3] = qHTS for Inhibitors of the Functional Ribonucleoprotein Complex (vRNP) of Lymphocytic Choriomeningitis Arenaviruses (LCMV): Viability assay - alamar blue signal for LCMV Primary Screen (AID 1347085; calls by dose curve; tested in HEK293 reporter line; also: series mostly up to about 57 µM; nearly all actives have a fitted effect of over 80% in size)
[4] = target: Nucleoprotein (Lymphocytic choriomeningitis virus (strain Armstrong)) (UniProt P09992); assay: qHTS for Inhibitors of the Functional Ribonucleoprotein Complex (vRNP) of Lymphocytic Choriomeningitis Arenaviruses (LCMV): LCMV Primary Screen - GLuc reporter signal (AID 1347086; calls by dose curve; also: series mostly up to about 57 µM; nearly all actives have a fitted effect of over 70% in size)
Sequence of Nucleoprotein (Lymphocytic choriomeningitis virus (strain Armstrong)) (P09992 whole entry, looked up): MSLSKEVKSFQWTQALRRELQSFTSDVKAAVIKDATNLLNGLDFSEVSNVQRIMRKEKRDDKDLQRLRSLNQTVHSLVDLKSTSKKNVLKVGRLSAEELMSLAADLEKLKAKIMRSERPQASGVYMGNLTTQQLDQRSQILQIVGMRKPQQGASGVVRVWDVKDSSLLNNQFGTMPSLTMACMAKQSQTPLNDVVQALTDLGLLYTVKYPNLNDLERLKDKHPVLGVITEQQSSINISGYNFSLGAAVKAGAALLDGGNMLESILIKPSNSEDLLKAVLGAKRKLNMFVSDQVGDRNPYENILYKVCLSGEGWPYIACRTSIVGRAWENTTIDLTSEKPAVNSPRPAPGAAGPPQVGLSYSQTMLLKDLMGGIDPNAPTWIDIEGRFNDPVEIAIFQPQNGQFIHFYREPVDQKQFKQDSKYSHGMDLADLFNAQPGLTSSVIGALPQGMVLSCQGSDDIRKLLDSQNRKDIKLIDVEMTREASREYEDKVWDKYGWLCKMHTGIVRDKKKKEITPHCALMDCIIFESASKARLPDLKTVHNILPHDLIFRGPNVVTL

[5] = system: Zika virus NS2B-NS3 protease; assay: Primary screen GU AMC qHTS for Zika virus inhibitors (AID 1347154); also: nearly all actives have a fitted effect of over 70% in size
Summary of the method: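 Unlinked Zika NS2B hydrophilic domain–NS3 protease complex at 25 nM in 10 mM Tris-HCl pH 8.0, 0.01% Tween 20, with an AMC peptide substrate. Fluorescence change (340/450 nm) over 15 min at room temperature, normalized to controls, fitted to 4-parameter Hill.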

[6] = system: Zika virus NS2B-NS3 protease (linked construct); assay: Primary screen NINDS Rhodamine qHTS for Zika virus inhibitors (AID 1347160); also: nearly all actives have a fitted effect of over 55% in size
Summary of the method: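 Each compound, titrated, sat 15 min with 25 nM linked protease before 1.5 microM Rhodamine110 substrate went in. Fluorescence gain over the next 15 min, in pH 8.0 Tris with Tween 20, gave Hill-fitted curves.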

[7] = OV-KATE Cancer Cell Toxicity qHTS against the NCATS CANVASS Library (AID 1347345)
Summary of the method: (§1)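 Step one: seed 1000 cells per well. Step two: incubate 4 h. Step three: add test compounds in 11 concentrations. Step four: culture 72 h, then add CellTiter-Glo and record luminescence after 15min.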

[8] = UWB1.289 Cancer Cell Toxicity qHTS against the NCATS CANVASS Library (AID 1347347); also: series mostly up to about 38 µM; nearly all actives have a fitted effect of over 60% in size
Summary of the method: as §1

[9] = OV-SAHO Cancer Cell Toxicity qHTS against the NCATS CANVASS Library (AID 1347348); also: series mostly up to about 38 µM; nearly all actives have a fitted effect of over 55% in size
Summary of the method: as §1

[10] = SW1088 Cancer Cell Toxicity qHTS against the NCATS CANVASS Library (AID 1347350); also: nearly all actives have a fitted effect of over 75% in size
Summary of the method: as §1

[11] = U-118MG Cancer Cell Toxicity qHTS against the NCATS CANVASS Library (AID 1347351); also: series mostly up to about 38 µM
Summary of the method: as §1

[12] = COV-362 Cancer Cell Toxicity qHTS against the NCATS CANVASS Library (AID 1347352); also: series mostly up to about 38 µM
Summary of the method: (§2)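 1000 cells/well, 4 h pre-incubation 37 °C/5% CO2; 11-pnt titration; 72 h; CellTiter-Glo 15 min RT, luminescence.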

[13] = A2780 Cisplatin Sensitive Ovarian Cancer Cell Toxicity qHTS against the NCATS CANVASS Library (AID 1347353); also: nearly all actives have a fitted effect of over 60% in size
Summary of the method: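 750 cells/well, 4 h settle; 11-pt cpd titration; 72 h, 37 °C, 5% CO2; ATPLite 10 min RT; luminescence read.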

[14] = UWB1.289-WTBRCA1 Cancer Cell Toxicity qHTS against the NCATS CANVASS Library (AID 1347354)
Summary of the method: as §2

[15] = HEK-293 Cancer Cell Toxicity qHTS against the NCATS CANVASS Library (AID 1347355); also: series mostly up to about 46 µM; nearly all actives have a fitted effect of over 65% in size
Summary of the method: as §2

[16] = HEK293 18hr Apoptosis Induction qHTS against the NCATS CANVASS Library (AID 1347357)
Summary of the method: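 Caspase-3/7 luminescence (DEVD substrate, Caspase-Glo) after 18 h compound exposure of HEK293 cells, 500 cells/well; 11-point series; doxorubicin titration as control.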

[17] = HPAF-II 12hr Apoptosis Induction qHTS against the NCATS CANVASS Library (AID 1347358)
Summary of the method: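 Caspase-Glo 3/7 luminescence (DEVD substrate) reports caspase activity in HPAF-II cells after 12 h compound treatment at 37 degrees C. Compounds were tested in an 11-point series. Doxorubicin served as control.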

[18] = HEK293 24hr Apoptosis Induction qHTS against the NCATS CANVASS Library (AID 1347359)
Summary of the method: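 HEK293 cells, 500 per well, exposed to an 11-point compound series for 24 hours at 37 degrees C. Caspase 3/7 activity read by Caspase-Glo luminescence (DEVD substrate) after 15 min at room temperature.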

[19] = HEK293 12hr Apoptosis Induction qHTS against the NCATS CANVASS Library (AID 1347361)
Summary of the method: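 500 HEK293 cells/well; cpds pin-transferred, 11-pt conc series; 12 h, 37 degrees C/5% CO2; Caspase-Glo 3/7 added, 15 min RT dark; luminescence.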

[20] = system: NAD(P)H diaphorase (Clostridium kluyveri); assay: Diaphorse counterscreen qHTS: Assay Interference Panel against the NCATS CANVASS Library (AID 1347362)
Summary of the method: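 Clostridium kluyveri diaphorase in PBS + 0.01% Tween-20 preincubated 15 min with compounds. Resazurin and NADH then added for 5 min at room temperature in the dark; resorufin fluorescence read (ex 525, em 598).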

[21] = target: Luciferin 4-monooxygenase (Photinus pyralis) (UniProt P08659); assay: Firefly luciferase counterscreen qHTS: Assay Interference Panel against the NCATS CANVASS Library (AID 1347363); also: series mostly up to about 57 µM
Sequence of Luciferin 4-monooxygenase (Photinus pyralis) (P08659 whole entry, looked up): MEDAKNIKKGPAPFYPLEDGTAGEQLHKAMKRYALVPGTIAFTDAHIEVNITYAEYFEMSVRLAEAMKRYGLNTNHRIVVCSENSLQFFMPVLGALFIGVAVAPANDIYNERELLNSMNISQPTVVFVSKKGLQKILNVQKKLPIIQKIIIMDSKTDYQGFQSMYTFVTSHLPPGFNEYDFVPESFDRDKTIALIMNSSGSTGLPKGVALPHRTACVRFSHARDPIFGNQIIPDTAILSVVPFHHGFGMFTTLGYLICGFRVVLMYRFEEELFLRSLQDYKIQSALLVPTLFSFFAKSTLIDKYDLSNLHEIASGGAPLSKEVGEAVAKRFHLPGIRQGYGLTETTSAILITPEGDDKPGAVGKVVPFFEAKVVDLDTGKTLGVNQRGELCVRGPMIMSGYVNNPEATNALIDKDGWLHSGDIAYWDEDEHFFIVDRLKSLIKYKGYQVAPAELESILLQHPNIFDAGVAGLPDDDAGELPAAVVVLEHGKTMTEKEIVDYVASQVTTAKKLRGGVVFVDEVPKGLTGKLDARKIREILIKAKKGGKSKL
Summary of the method: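 Purified P. pyralis luciferase (0.04 ug/mL, 4x reagent) added to Tris-acetate buffer with 0.013 mM D-luciferin, 0.013 mM ATP and 13.3 mM Mg-acetate; compounds preincubated 15 min, then luminescence read after 5 min, RT.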

[22] = SDT Cancer Cell Toxicity qHTS against the NCATS CANVASS Library (AID 1347365);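 also: SDT canine glioma cells 500 per well in 1536 well plates; series mostly up to about 46 µM; nearly all actives have a fitted effect of over 60% in size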
Summary of the method: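 Luminescent ATP read-out (CellTiterGlo) after 72 hr compound exposure of dog glioma SDT cells, 500 per well. Eleven-point titrations; bortezomib titration run alongside as control.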

[23] = KB-3-1 Cancer Cell Toxicity qHTS against the NCATS CANVASS Library (AID 1347366); also: series mostly up to about 46 µM; nearly all actives have a fitted effect of over 75% in size
Summary of the method: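 500 KB-3-1 cells/well; compounds pin-transferred, 11-pnt series; 72 hr, 37C/5% CO2; CellTiter-Glo, 10 min RT; luminescence read-out.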

Measured: Potency

NCCc1ccccc1
inactive: [1] | [2] | [3] | [4] | [5] | [6] | [7] | [8] | [9] | [10] | [11] | [12] | [13] | [14] | [15] | [16] | [17] | [18] | [19] | [20] | [21] | [22] | [23]
